{"source": "PubChem BioAssay AID2673", "about": "(National Center for Advancing Translational Sciences (NCATS), 2010)", "note": "Inconclusive results are not listed. Where a call stands in place of a potency, no number is given. Calls of active or inactive are those of the source. The call rests on the fitted dose curve; in most records, active means well fitted activation curve with a large enough effect; inconclusive means small, poorly fitted or top-dose-only effect; inactive means no such curve, though single readings can be large or run the other way.", "data": [{"assay": "qHTS Multiplex Assay to Identify Dual Action Probes in a Cell Model of Huntington: Cytoprotection confirmation (ATP)", "conditions": "PC12 HttQ103 induced, ATP luminescence 40 h; series mostly up to 46.1 µM", "text": "NIH Chemical Genomics Center [NCGC]\nNIH Molecular Libraries Probe Production centers Network [MLPCN]\nAssay Submitter (PI): Wei Zheng\nHuntington's disease is a neurodegenerative disorder caused by a trinucleotide repeat expansion in Exon 1 of the Huntingtin gene. The CAG trinucleotide encodes glutamine and polyglutamine expansions cause cell death in selective areas of the brain. Huntington polyglutamine repeats have the tendency to form aggregates which are observable in later stages of the disease. The exact nature of the aggregates, whether toxic, protective, or insignificant, is unclear.\nA stable PC12 cell line containing a gene fusion of Exon 1 of the Huntingtin gene linked to GFP under the control of the inducible ecdysone promoter were used as the cell-based model of Huntington Disease for high throughput screening. Exon 1 of the Huntingtin gene contained an expansion of 103 polyglutamines (Q103) which, when expressed, caused cell death and distinct, bright GFP aggregates. The amount of cell death and the size and intensity of GFP aggregates increased over time and induction level. The cell death were quantified with a measurement of ATP content in the cells. A maximal 40-50% of cell death was observed when the Huntington gene was induced in this cell line.\nWe optimized this assay in a homogeneous 1536 well format. A quantitative high throughput screen (qHTS) was conducted on the PC12 cells which were induced to express the toxic fusion construct. Small molecules which prevented cell death were identified by using a luminescent ATP quantification method (Perkin Elmer's ATPlite).\nPC12 cells stably containing a construct with an ecdysone inducible promoter expressing GFP fused to the exon 1 of HTTQ103 (Huntington protein which containing a 103 ployglutamine expansion) were used.\nNCGC Assay Protocol Summary:\nSequence, Parameter, Description\n1, Reagent, 5 uL 1500 cells/well 1536 TC treated White clear bottom plate\n2, Compound, 23 nL Tebufenozide inducer (100 nM final) to all columns\n3, Compound, 23 nL 40 uM to 0.5 nM Libraries\n5, Reagent, 5 ul ATPLite cell death assay reagent\n6, Detector, 4 sec integration with a Viewlux Luminescent\nMedia consisted of phenol red free DMEM + 5% equine serum (Hyclone # SH30072.03 ), 5% supplemented Bovine Calf Serum (Hyclone # SH30074.03 ), 1x pen/strep, no G418", "values": [{"smiles": "Fc1cccc(Cl)c1Cn1nnc2c(-n3ccnc3)ncnc21", "Potency": "inactive"}, {"smiles": "C=C(C)C(=O)OCCCCCCOc1ccc(C(=O)O)cc1", "Potency": "inactive"}, {"smiles": "COc1ccc(C(=O)C(CN2CCOCC2)c2ccccc2)cc1", "note": "(stereo not given)", "Potency": "inactive"}, {"smiles": "Cc1cc(C)nc(Sc2nc(C)nc3c2oc2ccccc23)n1", "Potency": "inactive"}, {"smiles": "COc1ccc2cc3cc(C(=O)NCc4ccco4)oc3nc2c1", "Potency": "inactive"}, {"smiles": "Cc1ccc(-c2csc3ncnc(Sc4nnnn4C)c23)cc1", "Potency": "35.5 µM (active)"}, {"smiles": "CS(=O)(=O)c1ccc([C@H](O)[C@H](CO)NC(=O)C(Cl)Cl)cc1", "Potency": "inactive"}, {"smiles": "Cc1cccc(-c2csc3ncnc(Sc4nnnn4C)c23)c1", "Potency": "31.6 µM (active)"}, {"smiles": "C[C@@H]1CNCCN1S(=O)(=O)c1cccc2cnccc12", "Potency": "inactive"}, {"smiles": "Cn1nnnc1Sc1ncnc2scc(-c3cccc(C#N)c3)c12", "Potency": "12.6 µM (active)"}, {"smiles": "Cn1nnnc1Sc1ncnc2scc(-c3cnc(N)nc3)c12", "Potency": "35.5 µM (active)"}, {"smiles": "Cc1csc(N/N=C/c2ccc(O)c([N+](=O)[O-])c2)n1", "Potency": "inactive"}, {"smiles": "Cn1nnnc1Sc1ncnc2scc(-c3cccc(N)c3)c12", "Potency": "inactive"}, {"smiles": "CN1C(=O)NC(NC(=O)c2cccs2)(C(F)(F)F)C1=O", "note": "(stereo not given)", "Potency": "inactive"}, {"smiles": "CC(=O)c1cccc(-c2csc3ncnc(Sc4nnnn4C)c23)c1", "Potency": "10 µM (active)"}, {"smiles": "O=C(N/N=C/c1ccc(O)c(O)c1)c1ccc(CSc2cccc3cccnc23)cc1", "Potency": "inactive"}, {"smiles": "Cc1noc(C)c1COC(=O)Cc1ccc(Cl)cc1", "Potency": "inactive"}, {"smiles": "CC(=O)Nc1ccc(S(=O)(=O)N2CCSC2c2ccccc2)cc1", "note": "(stereo not given)", "Potency": "inactive"}, {"smiles": "Cn1nnnc1Sc1ncnc2scc(-c3ccccc3)c12", "Potency": "25.1 µM (active)"}, {"smiles": "CCOC(=O)c1noc(C)c1C(=O)Nc1cccc(F)c1", "Potency": "inactive"}, {"smiles": "Cc1nnsc1C(=O)N/N=C/c1ccc2ccccc2c1O", "Potency": "inactive"}, {"smiles": "C=CCC(=O)OCCCCCCOc1ccc(C(=O)O)cc1", "Potency": "inactive"}, {"smiles": "O=c1c2ccccc2nnn1CSc1ncnc2ccccc12", "Potency": "inactive"}, {"smiles": "Fc1ccc(N2CCN(c3ncnc4nc[nH]c34)CC2)cc1", "Potency": "inactive"}, {"smiles": "Cc1ccccc1-c1csc2ncnc(Sc3nnnn3C)c12", "Potency": "inactive"}, {"smiles": "COc1ccc(-c2[nH]ncc2-c2ccc3c(c2)OCCO3)c(O)c1", "Potency": "inactive"}, {"smiles": "CC(=O)OCC1=C(C(=O)O)N2C(=O)[C@@H](NC(=O)Cc3cccs3)[C@H]2SC1", "Potency": "inactive"}, {"smiles": "CC(C)(C)n1nnnc1C(c1ccc2ncccc2c1)N1CCSCC1", "note": "(stereo not given)", "Potency": "inactive"}, {"smiles": "COc1ccccc1-n1nnnc1S(=O)(=O)Cc1ccc(Cl)cc1", "Potency": "inactive"}, {"smiles": "Cc1ccccc1N=C(N)Nc1ccccc1C", "Potency": "inactive"}, {"smiles": "CN1C(=O)C2(c3ccccc31)C1CCCC=C1C(C#N)=C(N)C2(C#N)C#N", "note": "(stereo not given)", "Potency": "inactive"}, {"smiles": "O=C(NCc1ccco1)c1cc2ccc(O)cc2oc1=O", "Potency": "inactive"}, {"smiles": "Cn1nnnc1Sc1ncnc2scc(-c3ccccc3C(F)(F)F)c12", "Potency": "inactive"}, {"smiles": "Cn1nnnc1Sc1ncnc2scc(-c3ccc(Cl)cc3)c12", "Potency": "inactive"}, {"smiles": "Cn1nnnc1Sc1ncnc2scc(-c3ccccc3Cl)c12", "Potency": "31.6 µM (active)"}, {"smiles": "CC(=O)Oc1cccc(C(=O)O)c1OC(C)=O", "Potency": "inactive"}, {"smiles": "Cn1nnnc1Sc1ncnc2scc(-c3ccc(F)cc3)c12", "Potency": "25.1 µM (active)"}, {"smiles": "Cn1nnnc1Sc1ncnc2scc(-c3ccccc3F)c12", "Potency": "inactive"}, {"smiles": "COc1ccc2c(c1)-c1c(ssc1=S)C(C)(C)N2", "Potency": "inactive"}, {"smiles": "Cn1nnnc1Sc1ncnc2scc(-c3ccsc3)c12", "Potency": "11.2 µM (active)"}]}]}
